An excerpt weighted towards active compounds, which were near 7.8% of everything screened.
HCV inh – blocks hepatitis C virus; Huh7.5.1 HCVcc-Cre infection, luciferase reporter, 44 h; Potency, µM (titrated, usually from 41.8 µM), inactives show top-dose activity change, negative = inhibition, most hits filed as inhibitors; actives 3.4% (n = 340,000); AID 651820; active means well fitted inhibition curve with a large enough effect; inconclusive means small, poorly fitted or top-dose-only effect, or another doubt; inactive means no such curve, though single readings can be large or run the other way; further: potency means the concentration at half of the fitted maximal effect
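Infectious HCV cell culture screen: compound-treated cells (1,000/well, pre-plated 4 h) are infected with HCVcc-Cre at roughly 0.5 moi and grown 44 h. Infection is quantified by luciferase signal after 15 min substrate incubation at room temperature.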
Vaccinia mCherry – vaccinia inhibition (mCherry reporter) | Vaccinia virus mCherry reporter infection, fluorescence | Potency, µM (doses to about 36.5 µM), inactives show at the highest dose activity change, negative = inhibition, actives largely listed as inhibitors | actives 0.63% (n = 310,000) | AID 720579; calls by dose curve; tested in A549 cells; further: potency means the concentration at half of the fitted maximal effect; nearly all actives have a fitted effect of over 35% in size
Marburg entry inh – Marburg virus entry inhibition; Marburg virus pseudotyped entry inhibition, cell reporter; Potency, µM (top dose mostly 37.8 µM), for inactives: at the highest dose activity change, negative = inhibition, hits mostly inhibitors; actives 1.8% (n = 300,000); AID 540276; calls by dose curve; tested in HEK293 cells; further: potency means the concentration at half of the fitted maximal effect
Lassa entry inh – inhibitors of Lassa virus binding or cell entry. Lassa virus pseudotype entry inhibition, cell reporter. Potency, µM (top dose mostly 37.9 µM), for inactives: at the highest dose activity change, negative = inhibition, hits mostly inhibitors. actives 1.2% (n = 300,000). AID 540256; calls by dose curve; tested in HEK293 cells; further: potency means the concentration at half of the fitted maximal effect; nearly all actives have a fitted effect of over 50% in size
HCMV inh – human cytomegalovirus inhibition; HFF cells, HCMV-luciferase reporter, 72 h; active compounds read low; activity change, negative = inhibition, % at 57.5 µM; actives 4.5% (n = 410,000); in the data active means activity change below about -60%; inconclusive means no clear call, values can overlap the other calls; inactive means above about -39%
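Steps: HFFs plated, 16 h 37C; compounds added; HCMV-luciferase added to MOI 1 PFU/cell; 72 h 37C; OneGlo reagent, 5 min room temperature; luminescence read, normalized to controls.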
Vaccinia Venus – vaccinia inhibition (Venus reporter); actives 0.46% (n = 330,000); Potency, µM (doses to about 36.5 µM), without a hit: at the highest dose activity change, negative = inhibition, most hits filed as inhibitors; Vaccinia virus Venus reporter expression, fluorescence; AID 720580; calls by dose curve; tested in A549 cells; further: potency means the concentration at half of the fitted maximal effect; nearly all actives have a fitted effect of over 30% in size
Numbers without * were called inactive; i = inactive; ? = inconclusive; / = not tested or not shown; [ ] = remark or other dose. On the % scale 0 is the no-effect control and ±100 the full control effect.

SMILES	HCV inh	Vaccinia mCherry	Marburg entry inh	Lassa entry inh	HCMV inh	Vaccinia Venus
O=C1CCCC2=C1C(c1cccc(O)c1)C1=C(N2)c2ccccc2C1=O (configuration not stated)	-26.4%	-3.4%	-10.1%[46.1 µM]	-12.1%[46.1 µM]	-0.9	-13.5%
Cc1cc(C)cc(-n2c(SCC(N)=O)nc3c([nH]c4ccccc43)c2=O)c1	/	-18.4%	/	?	-71.4*	-22.2%
Cn1c(SCC(=O)NCc2ccco2)nnc1-c1ccc(NC(=O)c2ccccc2)cc1	/	-21.4%	/	/	/	-16.3%
COc1ccc(-c2csc(Nc3ccccc3)n2)cc1	14.1µM*	-16.5%	?	?	-8.9	-4.9%
COc1ccc(C(=O)O/N=C(\N)c2ccccc2)cc1	-2.3%	-14.4%	?	?	53.9	-6.8%
CCOc1ccc(C(c2c(NC(=O)c3ccccc3)sc(C)c2C)N2CCN(CCO)CC2)cc1 (configuration not stated)	?	-14.1%	8.91µM*	?	-35.9	-15.5%
Clc1nc(NCc2cccs2)c2[nH]cnc2n1	/	-29.6%	/	/	/	-26.0%
CCc1nnc(NC(=O)CSc2nc(C)cc(C)c2C#N)s1	-2.1%	-21.2%	7.94µM*	?	21.7	-4.4%
Nc1ncc([N+](=O)[O-])c(N2CCCCCC2)n1	13.5%	i	5.4%[46.1 µM]	-2.9%[46.1 µM]	-74.6*	0.0%
O=C(NNc1ccccc1C(F)(F)F)c1sccc1Cl	/	-19.6%	/	/	/	-12.0%
COc1ccccc1N1C(=O)c2cccc3c(C(=O)O)ccc(c23)C1=O	31.1%	-11.0%	-2.1%	17.5%	12.5	-1.8%
CCN(Cc1cccc(S(=O)(=O)O)c1)c1ccc(C(=C2C=CC(=[N+](CC)Cc3cccc(S(=O)(=O)O)c3)C=C2)c2ccccc2S(=O)(=O)[O-])cc1	/	?	/	/	/	-10.8%
Cc1ccc(C)c(NC(=O)CN2C(=O)CSc3nc(C)cc(C)c32)c1	/	-18.9%	-16.4%[46.1 µM]	17.5%[46.1 µM]	7.8	-5.8%
Cc1sc2ncnc(N3CCC(C(=O)N(C)CC(=O)Nc4ccccc4Br)CC3)c2c1C	?	-21.2%	?	-26.7%	-63.0*	-25.4%
CNc1ncnc(Sc2nc(N)nc3nc[nH]c23)c1[N+](=O)[O-]	?	5.01µM*	?	2.51µM*	-76.6*	?
CN1OC[C@@H]2CN3C(=O)N(c4cccc5ccccc45)c4ccccc4[C@@H]3C[C@@H]21	/	i	/	/	-101.7*	-0.7%
Cc1ccc2nc(N(CCN(C)C)C(=O)c3cc(Cl)sc3Cl)sc2c1	-10.9%	?	7.7%	?	-12.9	-12.9%
COc1ccc([C@H](CC(=O)O)NC(=O)OC(C)(C)C)cc1	/	/	6.5%	/	/	/
CCOc1cc(C#N)c(-n2nnc3c(sc4nc(C)cc(C)c43)c2=O)cc1OCC	/	0.4%	?	24.1%[46.1 µM]	2.5	2.8%
CC1=C(c2ccc(C)c(C)c2)S(=O)(=O)N=C1N1CCC(C(=O)NC(C)Cc2ccco2)CC1 (configuration not stated)	/	-6.5%	4.2%[46.1 µM]	/	-6.5	-8.9%
Nc1cc([N+](=O)[O-])cc2oc(-c3ccccc3)cc12	10µM*	/	/	/	90.3	/
Cc1[nH]c2ccccc2c1CCNC(=O)c1ccc2c(c1[N+](=O)[O-])C(=O)c1ccccc1C2=O	?	0.6%	?	?	-75.3*	127.3%
COC(=O)c1[nH]c2ccccc2c1NC(=O)CN1CCN(C/C=C/c2ccccc2)CC1	11.2µM*	-26.0%	18.3µM*	?	-61.0*	?
CCCS(=O)(=O)N1CC(=O)N(c2cccc(Cl)c2C)C(C)(C(=O)NC2CCCC2)C1 (configuration not stated)	/	-11.1%	/	-5.8%[46.1 µM]	0.0	-7.1%
O=C(CCN1C(=O)/C(=C\c2cccs2)SC1=S)Nc1ccc(C(=O)O)cc1	8.7%	/	/	/	-21.0	/
SMILES	HCV inh	Vaccinia mCherry	Marburg entry inh	Lassa entry inh	HCMV inh	Vaccinia Venus
c1nc(SSc2ncc3n[nH]nc3n2)nc2n[nH]nc12	/	42.7%	/	/	/	3.2%
CC(C)Oc1ccc(C(=O)Nc2nnc(SCC(=O)N3CCOCC3)s2)cc1	2.6%	i	?	2.82µM*	-21.3	-14.0%
Cc1ccccc1NC(=O)c1ccc(N/N=C/c2ccccc2O)c([N+](=O)[O-])c1	-26.3%	-19.3%	0.7%	3.8%	-84.5*	-7.8%
O=C1/C(=C/c2cccs2)SC(=S)N1CCCC(=O)N(CCO)c1ccccc1	8.8%	-14.5%	3.7%[46.1 µM]	?	-97.6*	-17.0%
COc1ccc(C(CNC(=O)c2cc3ccccc3o2)N2CCCCC2)cc1 (configuration not stated)	15.8µM*	i	-25.1%[46.1 µM]	?	11.0	-5.2%
COc1ccc(/C=C/C(=O)Nc2ccc(C)c(S(=O)(=O)N3CCOCC3)c2)cc1	2.82µM*	?	/	/	-95.1*	?
O=C(CSc1nnc(SCc2ccc(Cl)cc2)s1)N/N=C/c1c[nH]c2ccccc12	?	?	?	?	-7.3	11.2µM*
CCN(Cc1nc2ccccc2c(=O)[nH]1)C(=O)c1cccc(OCc2c(C)noc2C)c1	?	-5.4%	?	?	-99.6*	-12.9%
Cc1ccccc1Cn1c(=O)n(CCCCC(=O)NCc2ccc3c(c2)OCO3)c(=O)c2ccccc21	/	?	?	-1.6%[46.1 µM]	-33.1	-20.1%
CCN(c1cc(C)cc(C)c1)S(=O)(=O)c1nnc(NC(=O)C(C)C)s1	-9.3%	-4.7%	?	-19.7%	-77.3*	-21.4%
CCOc1ccc(N(C)C(=O)C2CCN(S(=O)(=O)c3c(C)noc3/C=C/c3ccc(C)cc3)CC2)cc1	/	-11.7%[7.34 µM]	/	7.7%[46.1 µM]	96.4	-4.6%[7.34 µM]
CCC(=O)Nc1nnc(S(=O)(=O)N(C)Cc2ccccc2)s1	/	0.4%	/	-7.8%[46.1 µM]	-22.1	-5.2%
Cc1c(O)ccc2c(-c3ccccc3)cc(=O)oc12	-9.3%	/	/	/	-70.8*	/
Cc1cc(=O)n2c3c(c4c(cc13)c(CN(C)C)cc(=O)n4C)OC2	?	13.3%	?	-14.5%	-72.0*	-5.6%
O=C(CSc1nnc(SCc2ccc(Cl)cc2)s1)N/N=C/c1ccc(C(=O)O)cc1	10.0%	?	7.1%[46.1 µM]	-14.8%	-2.1	-15.6%
O=c1oc2ccccc2c(O)c1[C@H]1c2ccc(O)cc2Oc2c1c(=O)oc1ccccc21	-8.0%	/	/	/	-92.9*	/
Cc1ccc2nc(N3CCN(c4ccccc4)CC3)c3nnnn3c2c1	/	-8.2%	/	18.9%[46.1 µM]	-25.9	0.8%
Oc1ccc2ccccc2c1C=NNc1ccccn1	3.16µM*	?	5.62µM*	?	-97.7*	?
C[C@@]12CCC[C@H]1C1CC[C@H]3C[C@H](O)CC[C@]3(C)C1CC2 (some centres not stated)	/	-6.6%	/	/	/	-19.7%
O=C(Cn1cnc2c(cnn2-c2ccccc2)c1=O)N1CCCc2ccccc21	?	/	7.3µM*	?	?	/

Source: PubChem BioAssay (National Center for Advancing Translational Sciences (NCATS))
